Test systems include HCT-15 colon; HT29 colon; SNB-75 CNS; SNB-19 CNS; PC-3 prostate; SK-MEL-5 melanoma; UACC-62 melanoma; LOX IMVI melanoma; SK-MEL-28 melanoma; SK-MEL-2 melanoma; SN12C renal; UO-31 renal; TK-10 renal; ACHN renal; CAKI-1 renal; A498 renal; CCRF-CEM leukemia; MOLT-4 leukemia; EKVX NSCLC.
What all share (experiment): NCI-60 one-dose screen, 48 h (100 = growth as untreated, 0 = no growth, -100 = all killed)
Conditions in all cases: 10 µM unless noted

Compounds without any hit were thinned out: in the full panel of roughly 83,000, 20% have a hit.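 Interpretation: 100, growth as untreated; towards 0, rising growth inhibition; 0, no net growth; 0 to -100, cell death. Compounds scoring below 10 were considered active.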 Unmarked numbers belong to inactive results. Activity calls are given as the source filed them.

In the case of `Cc1nc2cc(Nc3nc(N4CCCCC4)nc(N4CCOCC4)n3)ccc2n1Cc1ccccc1`, the growth in the assay with HCT-15 colon was 21.3%; in the assay with HT29 colon, -8.67% (active); in the assay with SNB-75 CNS it was -12.7% (active); in the assay with SNB-19 CNS, 65.3%; with PC-3 prostate, 47.1%; with SK-MEL-5 melanoma, 54.9%. Moreover, the growth with UACC-62 melanoma is 32.1%; with LOX IMVI melanoma, 1.44% (active); in the assay with SK-MEL-28 melanoma, 46.6%; in the assay on SK-MEL-2 melanoma, 19%; in the assay on SN12C renal, 52.2%; with UO-31 renal, 1.61% (active). The growth with TK-10 renal was -32.9% (active); in the assay on ACHN renal it was -41.4% (active); in the assay with CAKI-1 renal, 63.3%; in the assay with A498 renal, 38.8%; in the assay on CCRF-CEM leukemia, 62.2%; in the assay on MOLT-4 leukemia, 36.4%.
`C=CC[P+](c1ccccc1)(c1ccccc1)c1ccccc1`: the growth with HCT-15 colon is 98.1%; with HT29 colon, 40%; in the assay with SNB-75 CNS, 63.3%; with SNB-19 CNS it was 61.6%; in the assay with PC-3 prostate, 34.7%; in the assay on SK-MEL-5 melanoma, 33.4%. The growth was 42% in the assay on UACC-62 melanoma; 66.4% with LOX IMVI melanoma; 71.8% in the assay with SK-MEL-28 melanoma; 24.6% with SK-MEL-2 melanoma; 69.7% in the assay with SN12C renal; 99.7% in the assay on UO-31 renal. For the same compound, the growth is 78.7% in the assay with TK-10 renal; 91.2% in the assay on ACHN renal; 90.9% with CAKI-1 renal; 81.5% in the assay with A498 renal; 59.7% with CCRF-CEM leukemia; 62.5% in the assay with MOLT-4 leukemia.
For `COc1cc(C(=O)N(C(C)C)C2CCCCC2)cc(OC)c1OC`, the growth was 103% in the assay on HCT-15 colon; 99.2% in the assay on HT29 colon; 87.6% with SNB-75 CNS; 97.9% with SNB-19 CNS; 89.8% with PC-3 prostate; 96.5% in the assay with UACC-62 melanoma. Also, the growth with LOX IMVI melanoma was 94.6%; in the assay on SK-MEL-28 melanoma it was 105%; in the assay with SK-MEL-2 melanoma, 98.5%; in the assay with EKVX NSCLC it was 144%; in the assay with SN12C renal it was 96.3%; in the assay on UO-31 renal it was 89%. Moreover, the growth was 94% with TK-10 renal; 103% in the assay on ACHN renal; 86.6% in the assay on CAKI-1 renal; 102% in the assay with A498 renal; 94.8% with CCRF-CEM leukemia; 97.1% with MOLT-4 leukemia.
In the case of `C[C@]1(CO)C[C@@H](O)C[C@]2(C)[C@@H]1CC[C@@]13C[C@@H]4[C@@H](C[C@H]12)[C@]4(C)C3`, the growth in the assay with HCT-15 colon is 103%; in the assay on HT29 colon, 105%; in the assay on SNB-75 CNS it was 88.9%; in the assay with SNB-19 CNS, 95.7%; in the assay with PC-3 prostate, 99%; with SK-MEL-5 melanoma it was 99%. Moreover, the growth with UACC-62 melanoma is 94.1%; with LOX IMVI melanoma, 107%; in the assay on SK-MEL-28 melanoma, 103%; in the assay with SK-MEL-2 melanoma, 102%; in the assay with SN12C renal it was 99.1%; in the assay with UO-31 renal, 83.9%. In addition, the growth with TK-10 renal was 103%; in the assay with ACHN renal, 97.7%; in the assay with CAKI-1 renal, 89.5%; with CCRF-CEM leukemia it was 116%; with MOLT-4 leukemia, 108%.
As for `Cc1nn(-c2ccccc2)c2nc3nc4c(c(N)c3c(-c3ccc(Cl)cc3)c12)CCC4`, the growth in the assay with HCT-15 colon was 76.5%; in the assay on HT29 colon it was 55.2%; in the assay with SNB-75 CNS, 86.2%; in the assay with SNB-19 CNS, 111%; in the assay with PC-3 prostate, 88.2%; in the assay on SK-MEL-5 melanoma, 99.4%. The growth is 102% with UACC-62 melanoma; 62.5% in the assay with LOX IMVI melanoma; 96.9% in the assay on SK-MEL-28 melanoma; 96.8% with SK-MEL-2 melanoma; 105% in the assay with SN12C renal; 75.2% in the assay with UO-31 renal. In addition, the growth was 105% in the assay with TK-10 renal; 51.1% in the assay with ACHN renal; 93.1% with CAKI-1 renal; 92.4% in the assay with A498 renal; 21.7% with CCRF-CEM leukemia; 90.4% in the assay with MOLT-4 leukemia.
For `Oc1ccc(Cl)cc1CNc1nc2ccccc2[nH]1`, the growth in the assay with HCT-15 colon is 15.9%; in the assay with HT29 colon, -46% (active); in the assay on SNB-75 CNS, 70.5%; in the assay with SNB-19 CNS, 111%; in the assay with PC-3 prostate, -5.5% (active); in the assay on SK-MEL-5 melanoma, 49%. In addition, the growth is -68.1% (active) with UACC-62 melanoma; -78.1% (active) in the assay with LOX IMVI melanoma; -82.6% (active) in the assay with SK-MEL-28 melanoma; 87.1% in the assay with SK-MEL-2 melanoma; 61.1% in the assay with SN12C renal; 56% in the assay on UO-31 renal. Besides, the growth was 57% in the assay on ACHN renal; 64% in the assay with CAKI-1 renal; 59.6% with A498 renal; -21.4% (active) with CCRF-CEM leukemia; -25.1% (active) in the assay with MOLT-4 leukemia.
On to `Cc1nc2cc(Nc3nc(Nc4ccc(F)cc4)nc(-c4cccs4)n3)ccc2n1Cc1ccccc1`, for which the growth is 30.3% in the assay on HCT-15 colon; 20.5% in the assay on HT29 colon; 52.2% with SNB-75 CNS; 66.7% with SNB-19 CNS; 29.4% in the assay with PC-3 prostate; 76.5% in the assay with SK-MEL-5 melanoma. The growth in the assay on UACC-62 melanoma was 61.5%; in the assay with LOX IMVI melanoma, 64.8%; in the assay with SK-MEL-28 melanoma, 74.3%; in the assay on SK-MEL-2 melanoma, 72.9%; with SN12C renal, 70.3%; with UO-31 renal, 36.5%. In addition, the growth is 62.7% in the assay with TK-10 renal; 45.6% with ACHN renal; 70.2% in the assay with CAKI-1 renal; 56% with A498 renal; 27.2% in the assay with CCRF-CEM leukemia; 23.5% with MOLT-4 leukemia.
For the compound `CCCCCCCCCCCC(=O)[O][Sn]([CH2]CCC)([CH2]CCC)[CH2]CCC`, the growth in the assay on HCT-15 colon is -87.2% (active); with HT29 colon it was -90.3% (active); with SNB-75 CNS, -100% (active); in the assay with SNB-19 CNS it was -95.5% (active); in the assay with PC-3 prostate, -92.6% (active); with SK-MEL-5 melanoma, -97.8% (active). Moreover, the growth with LOX IMVI melanoma was -90.1% (active); in the assay on SK-MEL-28 melanoma, -99.1% (active); in the assay on SK-MEL-2 melanoma it was -90.5% (active); in the assay on SN12C renal it was -93.5% (active); with UO-31 renal, -97.9% (active); in the assay on ACHN renal, -95.2% (active). Also, the growth in the assay on CAKI-1 renal was -97.8% (active); in the assay on A498 renal, -86% (active); in the assay on MOLT-4 leukemia it was -27% (active).
For the compound `CCOC(=O)c1cc2c(n(C)c1=O)-c1cnn(-c3ccc(OC)cc3)c1CC2`, the growth in the assay with HCT-15 colon was 89%; in the assay with HT29 colon, 95.6%; in the assay with SNB-75 CNS, 90.5%; in the assay on SNB-19 CNS it was 96.6%; in the assay on PC-3 prostate, 98.5%; with SK-MEL-5 melanoma, 98%. Moreover, the growth is 91.1% in the assay on UACC-62 melanoma; 93.9% with LOX IMVI melanoma; 96.6% in the assay on SK-MEL-28 melanoma; 105% in the assay with SK-MEL-2 melanoma; 77.5% in the assay with UO-31 renal; 130% with TK-10 renal. Moreover, the growth in the assay on ACHN renal is 81.4%; in the assay with CAKI-1 renal, 89.8%; in the assay on A498 renal, 87%; with CCRF-CEM leukemia, 89.5%; with MOLT-4 leukemia, 94.2%.

(Values after PubChem BioAssay (NCI).)
